Several values for one entry are separate records, joined by “and”; a condition that tells them apart may be missing. Equal entries are not always repeated. Compounds without any hit were thinned out: in the full panel of roughly 83,000, 20% have a hit.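 Results are percent growth after 48 hours of single-concentration exposure. 100 means growth as in untreated cells, lower positive values show inhibition; negative values down to -100 show cell death.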 Activity calls are given as the source filed them. Rule for the calls: active = growth percent below 10; inactive = the rest.
Experiments:
Experiment in all cases: NCI-60 one-dose screen, 48 h (100 = growth as untreated, 0 = no growth, -100 = all killed)
Details in all cases: 10 µM unless noted
[1] = tested on: DU-145 prostate
[2] = tested on: K-562 leukemia
[3] = tested on: MALME-3M melanoma
[4] = tested on: MDA-MB-231 breast
[5] = tested on: RXF 393 renal
[6] = tested on: SF-268 CNS
[7] = tested on: SF-295 CNS
[8] = tested on: SF-539 CNS
[9] = tested on: UACC-257 melanoma
[10] = tested on: HCT-15 colon
[11] = tested on: HT29 colon
[12] = tested on: SNB-75 CNS
[13] = tested on: SNB-19 CNS
[14] = tested on: U251 CNS
[15] = tested on: PC-3 prostate
[16] = tested on: SK-MEL-5 melanoma
[17] = tested on: UACC-62 melanoma
[18] = tested on: LOX IMVI melanoma
[19] = tested on: SK-MEL-28 melanoma
[20] = tested on: M14 melanoma

Row | SMILES | growth [1] | growth [2] | growth [3] | growth [4] | growth [5] | growth [6] | growth [7] | growth [8] | growth [9] | growth [10] | growth [11] | growth [12] | growth [13] | growth [14] | growth [15] | growth [16] | growth [17] | growth [18] | growth [19] | growth [20]
1 | CCOC(=O)c1c(C)oc(C)c(C(=O)OCC)c1=O | 118% (inactive) and 110% (inactive) | 102% (inactive) and 87% (inactive) | 133% (inactive) and 100% (inactive) | 109% (inactive) and 108% (inactive) | 104% (inactive) and 117% (inactive) | 102% (inactive) and 104% (inactive) | 133% (inactive) and 105% (inactive) | 102% (inactive) and 92.8% (inactive) | 102% (inactive) and 107% (inactive) | 106% (inactive) and 102% (inactive) | 105% (inactive) and 106% (inactive) | 96.5% (inactive) and 99.5% (inactive) | 102% (inactive) and 90.2% (inactive) | 111% (inactive) and 101% (inactive) | 94.1% (inactive) and 88.6% (inactive) | 111% (inactive) and 104% (inactive) | 111% (inactive) and 96.6% (inactive) | 103% (inactive) and 97.3% (inactive) | 109% (inactive) and 112% (inactive) | 
2 | COc1cc(C(=O)c2ccc3c(c2)OCO3)cc(OC)c1OC | 10.4% (inactive) and 27.7% (inactive) | 10.7% (inactive) | 14.5% (inactive) and 34.1% (inactive) | 53.2% (inactive) and 47.4% (inactive) | 28.3% (inactive) and 4.22% (active) | 37.3% (inactive) and 40.6% (inactive) | 9.91% (active) and 9.21% (active) | 18.4% (inactive) and -1.47% (active) | 18.6% (inactive) and 49.4% (inactive) | 15.6% (inactive) and 27.4% (inactive) |  | 0.967% (active) and -9.36% (active) | 35.9% (inactive) and 43.1% (inactive) | 24.1% (inactive) and 16.2% (inactive) | 29.3% (inactive) | 18.3% (inactive) and 8.01% (active) | 42.4% (inactive) and 22.9% (inactive) | 24% (inactive) and 44% (inactive) | 46.7% (inactive) and 43.2% (inactive) | 
3 | CCN(CC)CCCC(CNc1ccnc2cc(Cl)ccc12)c1ccc(Cl)cc1 (centres undefined) | 34.5% (inactive) and 29.6% (inactive) | -69% (active) and -71% (active) | -91.3% (active) and -77.4% (active) | -58.2% (active) and 38.7% (inactive) | -64.7% (active) and 22.7% (inactive) | -19.4% (active) and -34.3% (active) | -69.7% (active) and -71.8% (active) | -87.6% (active) and -92.2% (active) | -67.8% (active) and -86.2% (active) | -29.5% (active) and 5.81% (active) | 3.38% (active) and -5.84% (active) |  | 2.34% (active) and 92.4% (inactive) | -71.9% (active) and -57.4% (active) | 34.2% (inactive) and 19.3% (inactive) | -92.8% (active) and -96.9% (active) | -77.6% (active) and 97.7% (inactive) | -85.5% (active) and -13% (active) | -83.7% (active) and -85.7% (active) | 
4 | CCN1CCN(CCNc2nccc(-c3c(-c4cccc(O)c4)nc4sccn34)n2)S1(=O)=O | 67.1% (inactive) and 55.1% (inactive) | 69.6% (inactive) and 62.7% (inactive) | -11.1% (active) and -23.5% (active) | 64.7% (inactive) and 68.3% (inactive) | 42.8% (inactive) and 61.8% (inactive) | 86.2% (inactive) | 93.3% (inactive) and 98.9% (inactive) | 89.7% (inactive) and 87.3% (inactive) | 1.33% (active) and -7.98% (active) | 67.7% (inactive) and 59% (inactive) | 45.3% (inactive) and 50.4% (inactive) | 62.6% (inactive) and 50.2% (inactive) | 104% (inactive) and 117% (inactive) |  | 63.9% (inactive) and 77.9% (inactive) | 51% (inactive) and 32.4% (inactive) | 0.351% (active) and 0.223% (active) | 37.7% (inactive) and 30.9% (inactive) | 23.7% (inactive) and 20.5% (inactive) | 
5 | COc1cc2nc(N3CCC[C@@H](NC(=O)C4COc5ccccc5O4)C3)nc(N)c2cc1OC (some centres undefined) | 107% (inactive) and 108% (inactive) | 97.1% (inactive) and 94.1% (inactive) | 101% (inactive) and 109% (inactive) | 104% (inactive) and 106% (inactive) | 105% (inactive) and 88.6% (inactive) | 105% (inactive) and 103% (inactive) |  | 104% (inactive) and 101% (inactive) | 93.5% (inactive) and 92% (inactive) | 101% (inactive) and 97.1% (inactive) | 109% (inactive) and 97.7% (inactive) | 83.3% (inactive) and 90.3% (inactive) | 107% (inactive) and 102% (inactive) | 93.3% (inactive) and 84.2% (inactive) | 92.9% (inactive) and 94.2% (inactive) | 99.5% (inactive) and 96.7% (inactive) | 103% (inactive) and 104% (inactive) | 100% (inactive) and 94.7% (inactive) | 102% (inactive) and 98.7% (inactive) | 105% (inactive) and 101% (inactive)
6 | Cc1ccc(S(=O)(=O)Nc2nc3ccccc3nc2Nc2ccc3nsnc3c2)cc1 | 71.2% (inactive) and 62.5% (inactive) | 32.8% (inactive) and 35.3% (inactive) | 33.3% (inactive) and 9.84% (active) | 73.7% (inactive) and 68.8% (inactive) | 80.3% (inactive) and 87.8% (inactive) | 52.2% (inactive) and 54.5% (inactive) | 25.2% (inactive) and 26.7% (inactive) | 63.9% (inactive) and 60.8% (inactive) | 27% (inactive) and 54.4% (inactive) | 32% (inactive) and 58.6% (inactive) |  | 63.3% (inactive) and 65.9% (inactive) | 47.7% (inactive) and 47.6% (inactive) | 26.1% (inactive) and 40.1% (inactive) | 42.8% (inactive) and 27.3% (inactive) | 18.7% (inactive) and 13.7% (inactive) | 19% (inactive) and 12.8% (inactive) | 65.8% (inactive) and 47% (inactive) | 49.8% (inactive) and 51.6% (inactive) | 
7 | NC(=O)c1ccccc1OCC(O)CO (centres undefined) | 114% (inactive) | 107% (inactive) | 115% (inactive) | 103% (inactive) | 98.9% (inactive) | 105% (inactive) | 83.1% (inactive) | 90.2% (inactive) | 97.9% (inactive) | 98.1% (inactive) |  | 84.5% (inactive) | 102% (inactive) | 99.5% (inactive) | 103% (inactive) | 101% (inactive) | 98.5% (inactive) | 104% (inactive) | 105% (inactive) | 
8 | Cn1c(=O)c2[nH]c(CCCCCCCCc3nc4ccccc4[nH]3)nc2n(C)c1=O | 91.2% (inactive) and 82.7% (inactive) | 30.9% (inactive) | 71.9% (inactive) | 77% (inactive) and 60.9% (inactive) | 87.9% (inactive) and 101% (inactive) | 83.5% (inactive) and 98.3% (inactive) | 34.8% (inactive) and 35.9% (inactive) | 78.2% (inactive) and 74.8% (inactive) | 39.7% (inactive) and 72% (inactive) | 80.1% (inactive) and 96.1% (inactive) | 99% (inactive) and 85.6% (inactive) | 93.5% (inactive) and 80.5% (inactive) |  | 72.5% (inactive) and 80.2% (inactive) | 48.3% (inactive) and 87.3% (inactive) | 3.01% (active) and 12.2% (inactive) | 59.1% (inactive) | 58.3% (inactive) and 55.9% (inactive) | 88.9% (inactive) | 
9 | NCCSC(C[N+](=O)[O-])c1ccccc1Cl (centres undefined) | 37.6% (inactive) | -48.3% (active) | 98.8% (inactive) | 115% (inactive) | 11% (inactive) | 84.8% (inactive) | 101% (inactive) | 94.6% (inactive) | -3.93% (active) | 22.4% (inactive) | 36% (inactive) |  | 102% (inactive) | 77.6% (inactive) | 68.1% (inactive) | 85.1% (inactive) | 92.6% (inactive) | 31.4% (inactive) | -20.5% (active) | 

— PubChem BioAssay (NCI)
